Data reported in PubChem BioAssay (NCATS).
Results filed as inconclusive are left out. A call without a number means that no potency is given here. Activity calls are given as the source filed them. The call rests on the fitted dose curve; in most records, active means well fitted cell-killing curve with a large enough effect; inconclusive means small, poorly fitted or top-dose-only effect, or effect the other way; inactive means flat fitted curve, though single readings scatter. *1 amine or outer side, *2 acyl side, *3 side chain or, on linkers, in order; H or OH if unused. Where a SMILES comes first, the peptide text is derived from it. Bridges are numbered along the chain shown (N, C = ends). [ ]: non-standard residue; d: D form. The star is where a group is joined. pTerphenylCO(4''-OnC5H11) = CCCCCOc1ccc(-c2ccc(-c3ccc(C(=O)*)cc3)cc2)cc1; Orn(4R-OH,5R-OH) = O=C([C@H](C[C@@H](O)[C@@H](O)N[*:3])N[*:1])[*:2]; hTyr(3S-OH,4S-OH) = N[C@H](C(=O)O)[C@H](O)[C@@H](O)c1ccc(O)cc1; Pro(3S-OH,4S-Me) = C[C@H]1CN[C@H](C(=O)O)[C@H]1O; Hyp = O=C(O)[C@@H]1C[C@@H](O)CN1

tested on: Hek293T; assay: Primary qHTS to identify gynecologic anti-cancer compounds using libraries of approved drugs and bioactive compounds (AID 1345084); details: Gynecologic cancer cell panel viability, ATPlite luminescence, 48 h, control line for the selectivity index; series mostly up to 57.5 µM; further: nearly all actives have a fitted effect of over 55% in size
Outline: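 Cells, 1,000 per well, were allowed to settle for 16 h at 37 C before compound addition. Five concentrations were tested for 48 h, and viability was read by ATPlite luminescence after 15 min at room temperature.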

Row | SMILES | Potency
1 | CC(OC1OCCN(Cc2n[nH]c(=O)[nH]2)C1c1ccc(F)cc1)c1cc(C(F)(F)F)cc(C(F)(F)F)c1 (stereo unspecified) | inactive
2 | Fc1ccc(-c2cncc(CN3CCN(c4cccc5c4OCCO5)CC3)c2)cc1 | inactive
3 | C=C(CCC1C(C)(O)CCC2C(C)(C)C(O)CCC12C)C(O)CO (stereo unspecified) | inactive
4 | CCC[C@@]1(CCc2ccccc2)CC(O)=C([C@H](CC)c2cccc(NS(=O)(=O)c3ccc(C(F)(F)F)cn3)c2)C(=O)O1 | inactive
5 | COc1ccc([C@H]2Cc3cccc(O)c3C(=O)O2)cc1OC | inactive
6 | C/C=C(/C)C(=O)OC1C=C2C3C(C)C(C)C(OC(=O)C(C)C(C)O)CC3(C)CCC2(C)C2(C)CC(OC(C)=O)C3C(C)(C)C(O)C(=O)CC3(C)C12 (stereo unspecified) | inactive
7 | CN1CCN(C2=Nc3ccccc3Nc3ccc(Cl)cc32)CC1 | inactive
8 | COc1ccc(NC(=O)c2ccc(-c3ccc(C(=N)N)cc3C)cc2)cc1N1CCN(C)CC1 | inactive
9 | O=C(c1ccccn1)N(Cc1cccs1)C1(C(=O)NC2CCCCC2)CCCCC1 | inactive
10 | O=c1cc(OCc2ccc(F)cc2)ccn1-c1ccc(OCCN2CCCC2)cc1 | inactive
11 | Cc1cccc(N2CCN(C(=O)c3cc(S(=O)(=O)N(C)C)ccc3N3CCCC3)CC2)c1C | inactive
12 | N#CC(CCCN1CCN(/N=C/c2cccnc2)CC1)(c1ccccc1)c1ccccc1 | inactive
13 | Cc1cccc(C#Cc2cc(F)cc(C#N)c2)n1 | inactive
14 | COc1ccncc1C(=O)NC(=O)Nc1ccc(-c2ccccc2)c(C(F)(F)F)c1 | inactive
15 | Clc1ccc(Cn2c(Cc3ccccc3)nc3ccccc32)cc1 | inactive
16 | Cc1cc2sc(NC(=O)Cc3ccccc3)nc2cc1Cl | inactive
17 | O=C(Cc1c(F)cccc1F)Nc1cc(OCc2ccc(Cl)cc2)ccn1 | inactive
18 | O=C(c1cc(Cc2n[nH]c(=O)c3ccccc23)ccc1F)N1CCCNCC1 | inactive

Row | SMILES | Potency
19 | CCC(C)/C=C(C)/C=C/C1=CC2=CC(=O)C3(C)OC(C)(O)C(C(=O)OC)C3C2=CO1 (stereo unspecified) | inactive
20 | CNc1cc2[nH]c(=O)n(-c3ccc(NC(=O)NS(=O)(=O)c4ccc(Cl)s4)cc3)c(=O)c2cc1F | inactive
21 | COc1ccc(-n2c(SCCCN3C(=O)c4cccc5cccc(c45)C3=O)nnc2-c2ccncc2)cc1 | inactive
22 | C=C1C(=O)OC2/C=C(\CO)CC/C=C(\C=O)C(O)C(OC(=O)C(C)CC)C12 (stereo unspecified) | inactive
23 | O=C(Nc1ccccc1C(=O)Nc1ccc(CCO)cc1)c1ccc([N+](=O)[O-])cc1 | inactive
24 | CC1(C)CC[C@]2(C(=O)O)CC[C@]3(C)C(=CCC4[C@@]5(C)C[C@@H](O)[C@H](O)[C@@](C)(CO)C5CC[C@]43C)[C@@H]2[C@@H]1O (stereo partly specified) | inactive
25 | C=C(C(=O)OC[C@H]1O[C@@H](OC(=O)/C=C/c2ccccc2)[C@H](O)[C@@H](O)[C@@H]1O)C(O)CO (stereo partly specified) | inactive
26 | COc1ccccc1OCCNCC(O)CCOc1cccc2[nH]c3ccccc3c12 (stereo unspecified) | inactive
27 | CC(C)/C=C1\NC(=O)C(C(C)C)n2c1nc1ccccc1c2=O (stereo unspecified) | inactive
28 | CCCCCOc1ccc(-c2ccc(-c3ccc(C(=O)N[C@H]4C[C@@H](O)[C@@H](O)NC(=O)[C@@H]5[C@@H](O)[C@@H](C)CN5C(=O)[C@H]([C@@H](C)O)NC(=O)[C@H]([C@H](O)[C@@H](O)c5ccc(O)cc5)NC(=O)[C@@H]5C[C@@H](O)CN5C(=O)[C@H]([C@@H](C)O)NC4=O)cc3)cc2)cc1 ({pTerphenylCO(4''-OnC5H11)}-[Orn(4R-OH,5R-OH)]T[Hyp][hTyr(3S-OH,4S-OH)]T[Pro(3S-OH,4S-Me)]; lactam 1-C) | inactive
29 | COc1ccccc1C(=O)Nc1cc2c(cc1N1CCCC1)n(C)c(=O)n2C | inactive
30 | C=C1C(=O)OC2C1CCC1(C)C(O)CCC(=C)C21 (stereo unspecified) | inactive
31 | Cc1nc(C#Cc2ccnc(Cl)c2)c(C)n1-c1ccc(OC(F)(F)F)cc1 | inactive
32 | COc1cc(CCc2ccc(OCC=C(C)C)cc2)cc(OC)c1OC | inactive
33 | CC(=O)[C@H]1CC[C@H]2[C@@H]3CC=C4C[C@@H](OS(=O)(=O)O)CC[C@]4(C)[C@H]3CC[C@]12C | inactive
34 | C=C(C(=O)O)[C@@H]1CC=C(CCC(C)=O)[C@@H](C)CC1 | inactive
35 | C=C[C@]1(C)C[C@H](O)[C@H]2C(=C)C(=O)O[C@@H]2[C@H]1C(=C)CO | inactive
36 | CC[C@H](C)/C=C(C)/C=C/C1=CC2=C(Cl)C(=O)[C@](C)(O)[C@H](OC(C)=O)[C@H]2CO1 | inactive
